# High-throughput results deposited in PubChem BioAssay by several laboratories.
# Efflux pump inh: antifungal efflux pump inhibition, Nile Red retention; S. cerevisiae Candida pump triplex; inhibition, % at 10 µM; 330,000 tested, 0.44% active;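 active means plate passing quality check with inhibition over a set limit, or well fluorescence over plate mean plus 4 SD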;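 further: Nile Red retained in pooled yeast measured as flow cytometry median fluorescence; higher means more Nile Red kept so more efflux inhibition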
# GC-A act: GC-A (human) enzyme activation; P16066; HEK293 GC-A cells, cGMP TR-FRET, EC30 ANP; 0% at EC30 ANP, 100% saturating ANP; activation, % at 10 µM; 370,000 tested, 0.14% active; in the data active means activation above about 40%
# Target sequence (P16066 whole entry, looked up): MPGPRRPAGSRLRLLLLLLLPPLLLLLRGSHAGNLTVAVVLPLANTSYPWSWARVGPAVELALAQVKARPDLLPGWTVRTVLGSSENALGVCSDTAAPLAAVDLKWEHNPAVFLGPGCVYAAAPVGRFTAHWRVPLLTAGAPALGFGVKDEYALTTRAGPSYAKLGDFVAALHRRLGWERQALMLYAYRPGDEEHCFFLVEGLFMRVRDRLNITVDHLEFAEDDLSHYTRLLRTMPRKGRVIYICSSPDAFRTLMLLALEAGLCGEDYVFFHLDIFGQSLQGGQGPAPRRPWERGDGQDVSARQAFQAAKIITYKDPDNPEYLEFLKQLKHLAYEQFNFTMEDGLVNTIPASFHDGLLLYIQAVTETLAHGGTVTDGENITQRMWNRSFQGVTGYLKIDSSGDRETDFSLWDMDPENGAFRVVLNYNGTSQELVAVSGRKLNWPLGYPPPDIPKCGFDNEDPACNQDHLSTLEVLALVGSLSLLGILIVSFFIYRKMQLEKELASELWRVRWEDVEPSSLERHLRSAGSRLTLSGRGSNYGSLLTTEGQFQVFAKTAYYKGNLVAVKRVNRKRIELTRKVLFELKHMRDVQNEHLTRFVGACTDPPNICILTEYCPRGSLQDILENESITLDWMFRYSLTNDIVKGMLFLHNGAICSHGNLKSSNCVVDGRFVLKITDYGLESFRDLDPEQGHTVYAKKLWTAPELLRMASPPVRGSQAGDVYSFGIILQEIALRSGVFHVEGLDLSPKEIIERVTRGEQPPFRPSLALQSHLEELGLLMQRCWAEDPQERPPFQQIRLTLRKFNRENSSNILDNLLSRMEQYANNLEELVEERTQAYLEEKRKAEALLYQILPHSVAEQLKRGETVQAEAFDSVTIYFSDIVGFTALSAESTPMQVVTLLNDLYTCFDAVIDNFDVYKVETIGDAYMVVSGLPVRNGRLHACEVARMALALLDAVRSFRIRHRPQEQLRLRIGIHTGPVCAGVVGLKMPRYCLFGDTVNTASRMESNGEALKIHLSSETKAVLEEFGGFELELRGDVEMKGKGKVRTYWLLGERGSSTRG
# Rce1 inh: yeast Ras-converting enzyme inhibition; Q03530; yeast membranes, quenched prenylated peptide cleavage fluorescence; calls only; 290,000 tested, 0.27% active;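 active means fall in fluorescence gain of 50% or more versus controls, with final raw signal at or below 3038400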
# NSD2 HMT inh: NSD2 (human) methyltransferase inhibition. NSD2 peptide methylation, AlphaScreen, 120 min. AID 743445. 310,000 tested, 0.54% active. inhibition, % at 12.5 µM; in the data active means inhibition above about 50%
# V-ATPase pH: regulators of yeast V-ATPase proton transport | S. cerevisiae, pHLuorin cytosolic pH fluorescence | AID 504577 | 350,000 tested, 0.37% active | response, % at 10 µM; in the data active means response mostly above about 7.3%, no sharp cut-off; inactive means mostly below about 5.4%; further: actives read high
# NPR2 activator: GC-B (human) receptor activation | 370,000 tested, 0.11% active | HEK293-GC-B cells, CNP EC30, cGMP TR-FRET; 0% at EC30 CNP, 100% saturating CNP | activation, % at 10 µM;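 active means activation at 10 µM reaching about 35% in either raw or pattern-adjusted values, limit read from the data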
# AlphaScreen art: interferes with AlphaScreen signal, flagging NSD2 false positives. shares compounds with NSD2 HMT inh. AID 1053174. 1,500 tested, 9.4% active. AC35, µM (top dose mostly 10 µM). AlphaScreen artifact counterscreen, preloaded methylated H4 peptide; call rule not given here
# Numbers stand for hits; i = inactive; nt = no result given; + = active, no number. Sampled rows, rich in hits. Any-hit rate of the full collection: about 1.6%.
SMILES,Efflux pump inh,GC-A act,Rce1 inh,NSD2 HMT inh,V-ATPase pH,NPR2 activator,AlphaScreen art
CNc1ccccc1/C(O)=C(\C#N)C(=O)NCc1cccs1,nt,i,nt,nt,nt,i,nt
O=C(O)Cc1sc(NC2CCCCC2)nc1-c1ccc(Cl)cc1,i,i,i,99.0,i,i,i
CCN(CC)CCNC(=O)c1cccc(NC(=O)C(=O)c2cc(Br)ccc2NC(C)=O)c1,i,i,i,56.9,i,i,i
O=C1NC2=C(CCc3ccccc32)C(c2ccccc2)N1 (stereo not given),i,i,i,93,i,i,i
CCOC(=O)c1sc(=S)n(-c2ccc(Cl)cc2)c1C,i,i,i,i,i,i,nt
CCOC(=O)Nc1cc(C(=O)OC)ccc1C,i,i,i,119.4,i,i,i
COCCNC(=O)CSc1ccc(C)cc1,i,i,i,i,i,i,nt
Oc1ccc(/C=N/N=C(c2ccccc2)c2ccccc2)c(O)c1O,i,i,nt,75.5,i,i,4.19µM
CCOc1ccc(CCNC(=O)c2cc(-c3ccccc3)c(N3CCOCC3)s2)cc1OC,nt,i,nt,nt,nt,i,nt
O=C(O)c1[nH]c2ccccc2c1C(c1cc(Cl)cc([N+](=O)[O-])c1O)c1c(C(=O)O)[nH]c2ccccc12,i,i,i,55.5,i,i,i
CC(C)C[C@@H]1COc2cc(N3CCCC3)ccc2S(=O)(=O)N1C,nt,i,nt,nt,nt,i,nt
COc1cc(SC)ccc1C(=O)NCCNC(=O)c1nonc1N,i,i,i,i,i,i,nt
N#Cc1cc(-c2ccccc2)nnc1Oc1ccccc1Cl,i,i,i,71.1,i,i,i
CC(C)C[C@H](NC1(C(=O)NC2CCCCC2)CCCCC1)C(=O)NCCc1c[nH]c2ccccc12,nt,i,nt,i,nt,i,nt
CCOC(=O)C1=CN(c2cccc(F)c2)C=C(C(=O)OCC)C1c1cc(OC)c(O)c([N+](=O)[O-])c1,i,i,i,57,i,i,i
COc1ccc(-c2ccc3oc(-c4ccsc4)c(-c4ccc(OC)cc4)c3c2)cc1,i,i,i,nt,i,i,nt
CCN1C(=O)c2ccccc2S(=O)(=O)c2ccc(C(=O)NC(C)C)cc21,i,i,i,52,i,i,i
COC(=O)Cn1c(C)c(/C=C/c2cc[n+](C)cc2)c2ccccc21,i,i,i,i,i,i,nt
CC(C)c1cc(C(C)C)c(S(=O)(=O)N2CCC(C(=O)NCC3COCCO3)CC2)c(C(C)C)c1 (stereo not given),nt,i,nt,i,nt,i,nt
O=C(CN1C(=O)COc2ccccc21)N(Cc1ccccc1)Cc1ccccn1,i,i,i,i,i,i,nt
O=C(c1ccc(Cl)c(Cl)c1)N1CCN(c2ccnc3cc(Cl)ccc23)CC1,nt,i,nt,nt,nt,i,nt
CC(C)C1Nc2ccc(C(=O)O)cc2C2C=CCC21 (stereo not given),i,i,i,58.2,i,i,i
CC(C)OC(=O)CSc1nnc(-c2ccc(Cl)cc2Cl)o1,i,i,i,i,i,i,nt
N#Cc1c2nc3ccccc3nc2n2cc(NC(=O)c3ccc(F)cc3)ccc12,nt,i,nt,73.4,i,i,i
N#Cc1c(-c2cccs2)cc(-c2cccs2)[nH]c1=O,i,i,i,i,i,i,nt
SMILES,Efflux pump inh,GC-A act,Rce1 inh,NSD2 HMT inh,V-ATPase pH,NPR2 activator,AlphaScreen art
COc1ccc(C(=O)Nc2c3c(nn2-c2ccc([N+](=O)[O-])cc2)CS(=O)(=O)C3)cc1,i,i,i,i,i,i,nt
CCN(CC)C(=O)C1CCCN(C(=O)CCn2nnnc2CN2CCOCC2)C1 (stereo not given),i,i,nt,i,i,i,nt
COc1ccc(-c2cc(NC(=O)Cc3c[nH]c4ccccc34)ccc2Nc2cccnc2)c(OC)c1,nt,i,nt,nt,nt,i,nt
O=c1c2ccccc2nc(COc2ccccc2)n1/N=C/c1ccc(O)c(O)c1,i,i,i,65,i,i,i
CCOC(=O)CNC(=O)Cc1ccc(Cl)cc1,i,i,i,i,i,i,nt
Cc1cccc(C)c1NC(=O)[C@H]1CC(=O)O[C@@H]1c1ccccc1,nt,i,nt,i,nt,i,nt
O=[N+]([O-])c1ccccc1NC(=S)N/N=C/c1ccc(O)c(O)c1,i,i,i,116.9,i,i,1.79µM
COCCN(C(=O)CNC(=O)c1ccco1)C(C(=O)NC1CCCC1)c1ccc(OC)cc1 (stereo not given),i,i,i,110,i,i,i
O=C(CCc1nnc(CCCCc2ccccc2)o1)NC1CCCC1,i,i,i,83,i,i,i
CN(C1=C(N2CCOCC2)C(=O)c2ccccc2C1=O)c1ccccc1,i,i,i,76,i,i,2.9µM
CCN(CC)CCNC(=O)Cc1nn(Cc2ccccc2)c(=O)c2ccccc12,i,i,i,51.4,i,i,i
CCc1c(C(=O)Nc2cc(C(=O)OC)ccc2C)csc1C,i,i,i,nt,i,i,nt
[O-][n+]1cccc2c(Br)cc(Br)c(O)c21,i,i,nt,61,i,i,i
CCOC(=O)c1cnc2c(C)cccc2c1NCCc1ccc(OC)c(OC)c1,i,i,i,i,i,i,nt
CC1Oc2ccc(C#N)cc2N(Cc2cccc(F)c2)C1=O (stereo not given),nt,i,nt,55,nt,i,i
COC(=O)C1CN(Cc2cn(Cc3ccc(C)cc3)nn2)CCS(=O)(=O)N1Cc1ccc(Cl)cc1 (stereo not given),nt,i,nt,nt,nt,i,nt
O=C(O)C1CC(c2ccccc2F)=NO1 (stereo not given),i,i,i,108,i,i,i
COc1ccc(-c2cn[nH]c2-c2ccc(OCc3ccc([N+](=O)[O-])cc3)cc2O)cc1OC,i,i,i,i,i,i,nt
O=C(CC(=O)Nc1ccc(Cl)cc1)N/N=C\c1cccc(F)c1,i,i,i,112.6,i,i,i
CC(=O)Nc1nc2ncccn2c1-c1ccc(F)c(F)c1,nt,i,nt,nt,nt,i,nt
COc1cc(OC)c(C(=O)OC(C)C(=O)NCc2ccc3c(c2)OCO3)cc1OC (stereo not given),i,i,nt,75.8,i,i,i
COc1ccc(CN(CCN2CCOCC2)C(=O)c2ccc(F)cc2F)cc1OC,nt,i,nt,i,nt,i,nt
COc1ccc(Cl)cc1NC(=O)C/C(C)=N/NC(=O)c1ccc(O)cc1,i,i,i,i,i,i,nt
CCC1CCCCN1C(=O)CSc1nc(N)cc(=O)[nH]1 (stereo not given),i,i,i,i,i,i,nt
O=C(CCc1nnc(-c2ccccc2)o1)NCc1cc(F)ccc1F,i,i,i,51,i,i,i
CC(C)C(C#CC1CC1)N(Cc1ccc2c(c1)OCO2)C(N)=NC(=O)/C=C/c1ccccc1 (stereo not given),nt,i,nt,nt,nt,i,nt
CNCc1ccccc1Sc1cccc(O)c1,i,i,i,73.7,i,i,i
O=C1C(=O)c2cccnc2-c2ncccc21,nt,i,nt,145,nt,i,i
CCCCCCN1CCS(=O)(=O)N(Cc2ccc(OC)cc2)C(C(=O)OC)C1 (stereo not given),nt,i,nt,nt,nt,i,nt
Cc1c(C)n(Cc2ccccc2)c2ccc(C(=O)OCCCN(C)C)cc12,i,i,i,90.4,i,i,i
